Measured values published in ChEMBL document CHEMBL1157539, “Thousands of chemical starting points for antimalarial lead identification” (Nature, 2010).

Experiments:
Type in all cases: functional
[1] = system: Plasmodium falciparum; experiment: GSK_TCMDC: Inhibition of Plasmodium falciparum 3D7 in whole red blood cells, using parasite LDH activity as an index of growth. Test compounds present at 2uM
[2] = system: Plasmodium falciparum; experiment: GSK_TCMDC: Inhibition of Plasmodium falciparum Dd2 in whole red blood cells, using parasite LDH activity as an index of growth. Test compounds present at 2uM
[3] = system: HepG2; experiment: GSK_TCMDC: Percent inhibition of human HepG2 cell line. Test compounds present at 10uM.

Question: `Cc1cnc(C(=O)Nc2ccc(-c3cccc(-c4nc5ccccc5[nH]4)c3)cc2)cn1` was tested. Which Inhibition [1] did it give?
Answer: The Inhibition was 93%.

Question: What about the Inhibition [2] of the same compound?
Answer: Its Inhibition is 8%.

Question: What about the Inhibition [3] of the same compound?
Answer: Its Inhibition is 77%.

Question: With `O=C(NC1CCN(c2ccnc3cc(Cl)ccc23)C1)c1ccccc1F.O=C(O)C(F)(F)F` (centres undefined) as the compound, how does the Inhibition [1] read?
Answer: Its Inhibition is 100%.

Question: What about the Inhibition [2] of the same compound?
Answer: Its Inhibition is 71%.

Question: And the Inhibition [3]?
Answer: Its Inhibition is 8%.

Question: What does the source list for `O=C(NC1CCN(c2ccnc3cc(Cl)ccc23)C1)c1ccc(F)cc1F.O=C(O)C(F)(F)F` (centres undefined)?
Answer: Inhibition [1]: 100%; Inhibition [2]: 100%; Inhibition [3]: 31%

Question: How did the Inhibition [1] turn out when `Cc1cc(OCCCN2CCC(NS(=O)(=O)c3cc(Br)c(Cl)s3)CC2)c2ccccc2n1` was run?
Answer: Its Inhibition is 95%.

Question: What about the Inhibition [2] of the same compound?
Answer: The Inhibition was 39%.

Question: What about the Inhibition [3] of the same compound?
Answer: The Inhibition was 5%.

Question: Which results are given for `O=C(/C=C/c1ccccc1Cl)Nc1ccc(Br)c(OCCN2CCCCC2)c1.O=C(O)C(=O)O`?
Answer: Inhibition [1]: 99%; Inhibition [2]: 25%; Inhibition [3]: 11%

Question: How did the Inhibition [1] turn out when `Cl.NC1(C(=O)O)Cc2ccc(Cl)cc2C1` (centres undefined) was run?
Answer: Its Inhibition is 93%.

Question: What about the Inhibition [2] of the same compound?
Answer: Its Inhibition is 1%.

Question: What about the Inhibition [3] of the same compound?
Answer: Its Inhibition is 0%.

Question: For `Cc1ccc(Nc2nc(C)cc(N3CCN(c4ccccc4)CC3)n2)cc1`, which Inhibition [1] is on record?
Answer: The Inhibition was 93%.

Question: And the Inhibition [2]?
Answer: The Inhibition was 72%.

Question: What about the Inhibition [3] of the same compound?
Answer: The Inhibition was 4%.

Question: `CN(C)CCCOc1ccc(CCCCc2ccc(Cl)cc2C(=O)c2ccccc2)cc1.O=C(O)C(=O)O` was tested. Which Inhibition [1] did it give?
Answer: The Inhibition was 92%.

Question: And the Inhibition [2]?
Answer: Its Inhibition is 8%.

Question: What about the Inhibition [3] of the same compound?
Answer: The Inhibition was 8%.

Question: How did the Inhibition [1] turn out when `O=C(O)/C=C\C(=O)O.c1ccc(COc2ccnc(NCCCOc3cccc(CN4CCCCC4)c3)c2)cc1` was run?
Answer: The Inhibition was 100%.

Question: And the Inhibition [2]?
Answer: The Inhibition was 51%.

Question: And the Inhibition [3]?
Answer: Its Inhibition is 22%.

Question: What does the source list for `CCN(CC)C(=O)c1cnc(-c2ccccc2)nc1Oc1cccc(Cl)c1`?
Answer: Inhibition [1]: 92%; Inhibition [2]: 40%; Inhibition [3]: 0%

Question: `CCCCc1ccc(Cc2cnc3nc(N)nc(N)c3c2C)cc1` was tested. Which Inhibition [1] did it give?
Answer: The Inhibition was 96%.

Question: And the Inhibition [2]?
Answer: Its Inhibition is 5%.

Question: What about the Inhibition [3] of the same compound?
Answer: The Inhibition was 64%.

Question: For `Cl.N#Cc1ccc2c(c1)CCN(CCC1CCC(NC(=O)/C=C/c3c[nH]c4ccc(F)cc34)CC1)CC2` (centres undefined), which Inhibition [1] is on record?
Answer: Its Inhibition is 100%.

Question: And the Inhibition [2]?
Answer: The Inhibition was 83%.

Question: What about the Inhibition [3] of the same compound?
Answer: The Inhibition was 18%.

Question: Which results are given for `CNC(=O)COc1cc(C)c(C2CCN(CCCCNC(=O)c3ccc(-c4ccc(C(F)(F)F)cc4)cc3)CC2)cc1C`?
Answer: Inhibition [1]: 100%; Inhibition [2]: 72%; Inhibition [3]: 38%

Question: Which Inhibition [1] does the source give for `Cc1cc(N2CCCC2)nc(Nc2ccc(NC(=O)Cc3ccccc3)cc2)n1` here?
Answer: Its Inhibition is 100%.

Question: What about the Inhibition [2] of the same compound?
Answer: Its Inhibition is 72%.

Question: And the Inhibition [3]?
Answer: Its Inhibition is 71%.

Question: For `Cc1ccc(N2C(=O)C3C(C2=O)C2(c4ccccc4)C(=O)C3(c3ccccc3)C(c3ccccc3)=C2c2ccccc2)c(C)c1` (centres undefined), which Inhibition [1] is on record?
Answer: The Inhibition was 96%.

Question: What about the Inhibition [2] of the same compound?
Answer: The Inhibition was 96%.

Question: And the Inhibition [3]?
Answer: The Inhibition was 3%.

Question: With `COc1ccc2nccc([C@@H](O)CN3CCC(NCc4nc5cc(F)c(F)cc5[nH]4)CC3)c2c1.O=C(O)C(=O)O` as the compound, how does the Inhibition [1] read?
Answer: The Inhibition was 96%.

Question: And the Inhibition [2]?
Answer: The Inhibition was 36%.

Question: And the Inhibition [3]?
Answer: The Inhibition was 12%.

Question: How did the Inhibition [1] turn out when `O=C(Nc1cccc(CN2CCCN(Cc3ccc(F)cc3)CC2)c1)c1ccc(Cl)c(Cl)c1.O=C(O)C(F)(F)F` was run?
Answer: The Inhibition was 95%.

Question: What about the Inhibition [2] of the same compound?
Answer: The Inhibition was 17%.

Question: And the Inhibition [3]?
Answer: The Inhibition was 27%.

Question: How did the Inhibition [1] turn out when `COc1ccc(-n2ccnc2SCC(=O)Nc2cc(C)ccc2C)c(OC)c1` was run?
Answer: The Inhibition was 94%.

Question: And the Inhibition [2]?
Answer: The Inhibition was 93%.

Question: And the Inhibition [3]?
Answer: Its Inhibition is 2%.

Question: How did the Inhibition [1] turn out when `CCN(CC)CCN(Cc1ccc(-c2ccc(Br)cc2)cc1)C(=O)Cn1c(CCc2cccc(F)c2F)nc(=O)c2ccccc21.O=C(O)C(O)C(O)C(=O)O` was run?
Answer: The Inhibition was 98%.

Question: And the Inhibition [2]?
Answer: The Inhibition was 74%.

Question: And the Inhibition [3]?
Answer: Its Inhibition is 37%.

Question: For `N#Cc1ccc2[nH]c(-c3cc(-c4cccc(F)c4)cnc3N)nc2c1.O=C(O)C(F)(F)F`, which Inhibition [1] is on record?
Answer: Its Inhibition is 100%.

Question: What about the Inhibition [2] of the same compound?
Answer: Its Inhibition is 93%.

Question: And the Inhibition [3]?
Answer: The Inhibition was 46%.

Question: Which Inhibition [1] does the source give for `CCCCCCN1CCN(Cc2cccc(NC(=O)c3cc4ccccc4s3)c2)CC1.O=C(O)C(F)(F)F` here?
Answer: Its Inhibition is 93%.

Question: And the Inhibition [2]?
Answer: The Inhibition was 68%.

Question: What about the Inhibition [3] of the same compound?
Answer: Its Inhibition is 20%.

Question: `COc1ccc(CNC2Cc3ccccc3C2)cc1-c1ccc(S(=O)(=O)NCCc2ccccn2)s1.O=C(O)C(F)(F)F` was tested. Which Inhibition [1] did it give?
Answer: Its Inhibition is 92%.

Question: What about the Inhibition [2] of the same compound?
Answer: The Inhibition was 22%.

Question: What about the Inhibition [3] of the same compound?
Answer: The Inhibition was 11%.

Question: Which Inhibition [1] does the source give for `CC(=O)Nc1ccc(C(=O)N2CCN(c3ccnc4cc(Cl)ccc34)CC2)cc1.O=C(O)C(F)(F)F` here?
Answer: Its Inhibition is 93%.

Question: And the Inhibition [2]?
Answer: The Inhibition was 43%.

Question: What about the Inhibition [3] of the same compound?
Answer: The Inhibition was 2%.

Question: Which results are given for `O=C(Nc1cc(C(F)(F)F)ccc1-n1cncn1)C1(c2ccccc2)CC1`?
Answer: Inhibition [1]: 100%; Inhibition [2]: 100%; Inhibition [3]: 11%

Question: Which Inhibition [1] does the source give for `COc1cccc(CN2CCCN(Cc3cccc(NC(=O)c4cc5ccccc5s4)c3)CC2)c1.O=C(O)C(F)(F)F` here?
Answer: The Inhibition was 89%.

Question: And the Inhibition [2]?
Answer: Its Inhibition is 16%.

Question: And the Inhibition [3]?
Answer: Its Inhibition is 17%.

Question: For `Cl.O=C(Nc1ccc2c(c1)CCN(C1CCC1)CC2)c1ccc(-c2cn3ccccc3n2)cc1`, which Inhibition [1] is on record?
Answer: Its Inhibition is 100%.

Question: And the Inhibition [2]?
Answer: Its Inhibition is 42%.

Question: What about the Inhibition [3] of the same compound?
Answer: Its Inhibition is 13%.

Question: What does the source list for `COc1ccc2ncc(Cl)c(N3CCC(CCNCc4ccc5c(n4)NC(=O)CS5)CC3)c2c1.Cl`?
Answer: Inhibition [1]: 89%; Inhibition [2]: 82%; Inhibition [3]: 33%

Question: Which results are given for `COc1ccc(-c2onc(C(F)(F)F)c2-c2cc3ccccc3o2)c(O)c1`?
Answer: Inhibition [1]: 93%; Inhibition [2]: 15%; Inhibition [3]: 6%
